Bioassay records from PubChem BioAssay.
Hits are enriched below; roughly 0.44% of the tested compounds scored in any of these assays.
Tb PFK inh-1: blocks T. brucei phosphofructokinase; O15648; T. brucei PFK, ADP-Glo luminescence; Potency, µM (titrated, usually from 57.5 µM), inactives show at the highest dose activity, negative = inhibition, usual class: inhibitors; 330,000 compounds, 0.17% hits; AID 485367;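 note: 0% = uninhibited 1x PFK enzyme wells and -100% = no-enzyme wells; nearly all actives have a fitted effect of over 60% in size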
Target sequence (O15648 whole entry, looked up): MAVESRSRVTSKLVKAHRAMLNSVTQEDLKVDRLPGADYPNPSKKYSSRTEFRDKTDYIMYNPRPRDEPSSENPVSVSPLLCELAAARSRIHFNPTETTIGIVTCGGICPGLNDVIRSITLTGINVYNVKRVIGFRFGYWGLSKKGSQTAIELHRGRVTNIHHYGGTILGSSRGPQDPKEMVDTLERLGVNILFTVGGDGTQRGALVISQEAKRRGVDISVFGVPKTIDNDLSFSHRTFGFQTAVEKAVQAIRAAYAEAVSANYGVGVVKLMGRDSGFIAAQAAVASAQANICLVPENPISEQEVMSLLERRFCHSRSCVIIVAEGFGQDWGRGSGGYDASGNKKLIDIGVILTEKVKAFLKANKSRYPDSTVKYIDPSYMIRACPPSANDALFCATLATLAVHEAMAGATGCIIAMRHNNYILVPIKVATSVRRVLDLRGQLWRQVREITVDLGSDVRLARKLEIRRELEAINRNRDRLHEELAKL
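ADP-Glo luminescence quantified ADP after 45 min at room temperature, with 1.25 nM T. brucei PFK, 0.1 mM ATP and 0.5 mM fructose-6-phosphate in pH 8.0 TEA buffer. qHTS titrations up to 57 µM; curves classified by quality.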
Rango complex inh: inhibitors of Rango-importin beta complex formation; Q14974; Rango CFP/YFP FRET sensor + importin beta, 45 min; Potency, µM (titrated, usually from 92.2 µM), without a hit: top-dose inhibition of complex formation; 340,000 compounds, 0.031% hits; AID 540263; calls by dose curve;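 note: 0% = DMSO wells and 100% = buffer wells lacking importin beta; nearly all actives have a fitted effect of over 15% in size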
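FRET biosensor Rango (snurportin 1 IBB between N-terminal EYFP and C-terminal Cerulean), 50 nM in PBS/1 mM DTT/0.02% Tween-20/0.1% BSA, preincubated 5 min RT with compound; 0.125 microM importin beta added, 45 min RT, CFP/YFP FRET ratio read.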
LMNA splice mod: modulators of lamin A splicing; Potency, µM (top dose mostly 46.1 µM), inactives show at the top dose ratio change, negative = inhibition, most hits filed as inhibitors; 200,000 compounds, 0.01% hits; AID 1487; HeLa LMNA splicing GFP/RFP minigene ratio, 48 h; active = well fitted inhibition curve with a large enough effect in the signal ratio, with a control signal flat, not every such curve was filed as active; inconclusive = small, poorly fitted or top-dose-only effect, or effect the other way, or a change in a side signal; the % refers to the signal ratio; note: % is set by controls: 0 for no effect and ±100 for the full control effect
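Read-out is the ratio of GFP to DsRed2 object intensity, acquired by 488 nm laser-scanning cytometry on HeLa lamin A-EGFP minigene reporter cells. Compound incubation 48 hrs at 37 °C in Opti-MEM with 2% FBS; DMSO 0.5% final.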
Rango release inh: prevents RanGTP from dissociating the Rango-importin beta complex; Potency, µM (doses to about 46.1 µM), for inactives: at the top dose activity change, negative = inhibition; 340,000 compounds, 0.071% hits; Biochemical FRET Rango-importin beta, RanGTP-induced dissociation; calls by dose curve; note: % of control where 0% means no effect; nearly all actives have a fitted effect of over 45% in size
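Rango (0.1 uM)–importin beta (0.25 uM) complex; RanGTP-RCC1 trigger; 45 min RT; CFP/YFP FRET read.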
Chronic BCR inh: blocks chronic active B-cell receptor signaling. ABC-DLBCL IkBa-CBG/CBR reporter, luminescence ratio, 4 h. Potency, µM (doses to about 46.1 µM), inactives show at the highest dose activity change, negative = inhibition, most hits filed as inhibitors. 340,000 compounds, 0.05% hits; active = well fitted inhibition curve with a large enough effect in the signal ratio, with a control signal flat, not every such curve was filed as active; inconclusive = small, poorly fitted or top-dose-only effect, or effect the other way, or a change in a side signal; the % refers to the signal ratio;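 note: plate controls were basal doxycycline-induced cells for no effect and cells given 10 µM MG132 for full effect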
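Cell line TMD8 (human ABC DLBCL), stably expressing tet-inducible CBG68-IkBa fusion and CBR; IMDM/0.5% FBS; cpd up to 46 uM; dox induction, 4 h, 37C/5% CO2; dual luminescence; green/red ratio; MG132 control.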
KinaseGlo FLuc: counter-screen: inhibitors of Kinase-Glo firefly luciferase. Kinase-Glo luciferase, ATP luminescence, 8 min. Potency, µM (series often up to 38.3 µM), inactives show at the highest dose activity change, negative = inhibition, hits mostly inhibitors. 200,000 compounds, 0.28% hits; note: % is set by controls: 0 for no effect and ±100 for the full control effect; nearly all actives have a fitted effect of over 60% in size
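Kinase-Glo luciferase light output from ATP and luciferin was measured with 10 uM ATP, within the enzyme's linear range. Buffer: 50 mM imidazole pH 7.2, 50 mM KCl, 7 mM MgCl2, 0.01% Tween 20, 0.05% BSA; luminescence read after 8 min at ambient temperature.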
TbPFK ATP: Tb phosphofructokinase inhibition, orthogonal luminescence; Tb PFK enzyme, ATP depletion, Kinase-Glo Plus luminescence; shares compounds with Tb PFK inh-1; Potency, µM (series often up to 57.5 µM), for the others: top-dose inhibition; 1,100 compounds, 47% hits; calls by dose curve; note: nearly all actives have a fitted effect of over 60% in size
Tb PFK inh-2: T. brucei PFK enzyme inhibition, hit validation; shares compounds with Tb PFK inh-1; purified T. brucei PFK, ADP-Glo luminescence, 45 min; Potency, µM (top dose mostly 57.5 µM), without a hit: at the top dose activity change, negative = inhibition, usual class: inhibitors; 1,100 compounds, 41% hits; AID 504637;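 note: plate controls were full PFK enzyme control for no effect and no enzyme control for full effect; nearly all actives have a fitted effect of over 60% in size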
* marks the source's active call; other numbers are inactive results; ? = inconclusive; / = no result shown; [ ] = dose if it differs, or a comment. Unless noted, calls come from the whole dose curve; as a rule, active = well fitted curve in the direction sought with a large enough effect; inconclusive = small, poorly fitted or top-dose-only effect, or another doubt; inactive = no such curve, though single readings can be large; an effect the other way counts as inactive or inconclusive. Potency is the fitted concentration of half-maximal effect.

SMILES	Tb PFK inh-1	Rango complex inh	LMNA splice mod	Rango release inh	Chronic BCR inh	KinaseGlo FLuc	TbPFK ATP	Tb PFK inh-2
S=C(NCc1ccco1)N1CCN(c2cccc(Cl)c2)CC1	?	1%	/	12%	3%	4%	24µM*	?
CC[n+]1c(SC)ccc2cc(OC)ccc21	0%	?	?	10%	-4%	-2%	/	/
O=C(Nc1n[nH]c(=S)s1)c1ccco1	?	4%	/	-6%	0%	/	5.4µM*	12µM*
O=C(Cc1ccc(Cl)cc1)Nc1ccc(N2CCN(C(=O)c3ccco3)CC2)c(Cl)c1	-19%	-1%	?	-21%	?	-2%	/	/
CCN(C(=O)C1CCN(c2nc(-c3ccc(OC)cc3)no2)CC1)c1ccc(OC)cc1	4%	-1%	/	-1%	?	/	/	/
CCOc1ccc(C(c2c(C)[nH][nH]c2=O)c2c(C)[nH][nH]c2=O)cc1OC	?	9%	2%	12%	?	/	?	-29%
S=C(NCCN1CCOCC1)Nc1cccc(Cl)c1	-4%	1%	?	3%	4%	-3%	/	/
O=[N+]([O-])c1ccc(NCc2ccccc2)nc1	?	2%	-12%	7%	5%	1%	?	?
O=C(COc1ccc2c(c1)OCO2)Nc1cccc(F)c1	3%	-1%	/	5%	?	/	/	/
CC(C)(C)c1cc(C(=S)N2CCN(CCO)CC2)cc(C(C)(C)C)c1O	30µM*	0%	22%	-2%	-1%	-2%	12µM*	24µM*
Cc1[nH]c(=S)sc1Cc1ccc(Cl)c(Cl)c1	19µM*	/	?	/	-7%	-1%	27µM*	24µM*
CN(C)CCNC(=O)c1cccn(Cc2cccc(C(F)(F)F)c2)c1=O	-18%	3%	/	16%	?	-3%	/	/
COc1cc(C(=O)OC2C[C@H]3CC[C@@H](C2)N3C)ccc1O (some centres undefined)	1%	2%	-5%	-24%	-1%	-1%[17.1 µM]	/	/
O=C(CSC1=NS(=O)(=O)c2cc(Cl)ccc2N1)Nc1cccc(F)c1	?	-3%	/	5%	?	/	24µM*	?
COC(=O)C1=C(c2ccc(OCc3ccccc3)cc2)C[C@@H]2CC[C@H]1N2C(=O)NCc1ccc([N+](=O)[O-])cc1	5%	?	/	-15%	2%	/	/	/
CCc1cccc(C)c1NC(=O)COC(=O)CNS(=O)(=O)/C=C/c1ccccc1	?	?	-3%	10%	-3%	3%	?	27µM*
COCc1cc(/C=N\NC(=O)Cc2ccc(Cl)cc2)ccc1OC	21µM*	0%	?	2%	?	-1%	?	?
C[C@@H]1O[C@@H](O[C@@H]2[C@@H](O)[C@H](OCCc3ccc(O)c(O)c3)O[C@H](CO)[C@H]2OC(=O)/C=C/c2ccc(O)c(O)c2)[C@H](O)[C@H](O)[C@H]1O	1.7µM*	0%	/	58%	0%	/	4.8µM*	4.8µM*
CC(C)(O)C(=O)Nc1ccc([N+](=O)[O-])c(C(F)(F)F)c1	-5%	2%	/	-3%	0%	/	/	/
O=C(Cc1ccc(Br)cc1)N/N=C/c1ccc(-c2cccc(C(=O)O)c2)o1	11µM*	?	/	0%	?	/	11µM*	12µM*
Cc1cc(C)cc(NC(=S)Nc2ccc(Cl)c(Cl)c2)c1	9.5µM*	-1%	?	-6%	-2%	1%	24µM*	?
C/C(=C\c1ccc(N(C)C)cc1)[N+](=O)[O-]	?	-1%	?	4%	?	-6%	-24%	?
COc1cccc2c1NC(C(=O)O)C1CC=CC21 (centres undefined)	?	?	-11%	-13%	1%	-5%	?	?
O=C(/C=C/c1ccc(Cl)cc1)NC(=S)N1C[C@H]2C[C@H](C1)c1cccc(=O)n1C2	3%	-1%	/	1%	-29%	/	/	/
COc1ccc(COC(=O)CCNC(=O)c2ccc(Cl)cc2)cc1	4%	?	/	-16%	5%	/	/	/
SMILES	Tb PFK inh-1	Rango complex inh	LMNA splice mod	Rango release inh	Chronic BCR inh	KinaseGlo FLuc	TbPFK ATP	Tb PFK inh-2
CN1c2ccccc2Oc2ccccc21	-2%	-5%	?	1%	2%	3%	/	/
O=C(NNC(=O)c1ccncc1)Nc1ccc([N+](=O)[O-])cc1	?	-1%	/	6%	?	-2%	?	?
CCc1ccc(CN2CCN(Cc3cc(Br)ccc3O)CC2)cc1	-3%	3%	/	11%	?	0%	/	/
O=C(O)Cc1ccc(NC(=O)Nc2ccc(Br)cc2)cc1	?	-1%	/	1%	10%	-1%	12µM*	24µM*
CC1(C(=O)O)C2CCC(O2)C1(C)C(=O)O (centres undefined)	/	/	?	/	/	-9%	/	/
COC(=O)c1[nH]c2ccc(C)cc2c1NC(=O)CN1CCCc2ccccc21	?	-1%	-6%	9%	?	-8%	-30%	?
Cc1cccc(-c2nn3c(=O)cc(CN4CCN(C(=O)COc5ccc(Cl)cc5)CC4)nc3s2)c1	/	/	1%[46 µM]	/	/	/	/	/
Cc1nc2c(=O)n(C)c(=O)nc-2n(C)n1	-3%	0%	?	-6%	?	-2%	/	/
O=C1NC(=O)N(CCc2ccc(F)cc2)C(=O)/C1=C\C=C\c1ccccc1	-1%	-2%	/	-9%	11%	-1%	/	/
O=C(O)CCNC(=O)c1ccc(NC(=O)Cc2ccc(Cl)cc2)cc1	?	0%	/	-1%	-17%	0%	?	?
O=C(COC(=O)Cc1ccccc1)Nc1cc(S(=O)(=O)N2CCOCC2)ccc1N1CCCC1	4%	-2%	-18%	9%	?	1%	/	/
N#CC1=C(N)C(C#N)(C#N)C(c2ccc[nH]2)C2CCCC=C12 (centres undefined)	?	?	2%	?	5%	-1%	11%	-21%
Nc1nc(=S)c2ncn(C3CCCC3)c2[nH]1	?	?	8%[46 µM]	-24%	?	/	?	?
CCc1nnc(NC(=O)c2cc(-c3ccc(C)o3)nc3ccccc23)s1	4.8µM*	-5%	/	-9%	0%	/	4.8µM*	6.7µM*
CCCOc1ccc(/C(O)=C2/C(=O)C(=O)N(CCCn3ccnc3)C2c2ccc(C)o2)cc1 (centres undefined)	?	2%	/	-15%	2%	/	?	30µM*
COc1ccc(CC(=O)Nc2ccc(C#N)c(Cl)c2)cc1S(=O)(=O)N1CCOCC1	0%	1%	/	-4%	-1%	/	/	/
CCC(=O)Nc1ccccc1	4%	0%	/	1%	?	/	/	/
